Compounds without any hit were thinned out: in the full panel of roughly 83,000, 20% have a hit.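 The test compound was applied at a single concentration to cells in 96-well plates for 48 hours, and percent growth was recorded.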 Unmarked numbers belong to inactive results. Active and inactive are the calls of the source. The calls were made as follows: active = growth percent below 10; inactive = the rest.

Holding throughout (assay): NCI-60 one-dose screen, 48 h (100 = growth as untreated, 0 = no growth, -100 = all killed)
Test [1] has as its system DU-145 prostate. The following applies: 10 µM unless noted.
The test system of test [2] is MALME-3M melanoma. The following applies: 10 µM unless noted.
Test [3] deals with MDA-MB-231 breast. The following applies: 10 µM unless noted.
The test system of test [4] is RXF 393 renal. The following applies: 10 µM unless noted.
The subject of test [5] is SF-268 CNS. The following applies: 10 µM unless noted.
Test [6] concerns SF-295 CNS. The following applies: 10 µM unless noted.
In test [7] the test system is SF-539 CNS. The following applies: 10 µM unless noted.
Test [8] relates to UACC-257 melanoma. The following applies: 10 µM unless noted.
In test [9] the test system is M14 melanoma. The following applies: 10 µM unless noted.
Test [10] deals with HCT-15 colon. The following applies: 10 µM unless noted.
For test [11], the system named is HT29 colon. The following applies: 10 µM unless noted.
Test [12] deals with SNB-75 CNS. The following applies: 10 µM unless noted.
In test [13] the test system is SNB-19 CNS. The following applies: 10 µM unless noted.
In test [14] the test system is U251 CNS. The following applies: 10 µM unless noted.
Test [15] relates to PC-3 prostate. The following applies: 10 µM unless noted.
The subject of test [16] is UACC-62 melanoma. The following applies: 10 µM unless noted.
Test [17] concerns LOX IMVI melanoma. The following applies: 10 µM.
Test [18] deals with SK-MEL-28 melanoma. The following applies: 10 µM unless noted.

On to `CN1CCN(Cc2ccc(C(=O)Nc3cccc(C#Cc4cccc5[nH]nc(N)c45)c3)cc2C(F)(F)F)CC1`, for which the growth in [1] was -68% (active); in [2], -82.6% (active); in test [3], -90.8% (active); in test [4], -93.6% (active); in [5] it was -59% (active); in test [6], -93.4% (active). Moreover, the growth in [7] is -97.5% (active); in [8], -94.7% (active); in test [9], -95.6% (active); in test [10], -93.9% (active); in test [11] it was -50.3% (active); in test [12], -82.5% (active). Further, the growth was -89.7% (active) in test [13]; -79.2% (active) in [14]; -22.9% (active) in test [15]; -88% (active) in test [16]; -92% (active) in [17]; -97.4% (active) in [18].
Consider `COc1ccc(C(=O)/C=C/c2ccccc2Cl)cc1S(N)(=O)=O`, for which the growth in test [1] was 117%; in test [2] it was 93.9%; in test [3], 91.9%; in test [4], 124%; in test [5], 92.1%; in test [6], 89.2%. In addition, the growth in [7] was 97.5%; in test [8] it was 120%; in test [9], 109%; in test [10] it was 92.9%; in test [12], 107%; in test [13] it was 97.4%. The growth in test [14] is 109%; in test [15], 106%; in test [16], 92.9%; in [17], 105%; in test [18], 103%.
For the compound `COc1ccccc1/C=C/C(=O)c1ccc(OC)c(S(N)(=O)=O)c1`, the growth was 26.4% in test [1]; 50% in [2]; 7.39% (active) in test [3]; -0.859% (active) in test [4]; 21% in test [5]; 21.8% in test [6]. For the same compound, the growth in test [7] is -4.72% (active); in test [8], 59.6%; in test [9], 8.83% (active); in test [10], 7.53% (active); in test [11], 18.7%; in test [12] it was 8.99% (active). Also, the growth in test [13] is 27.3%; in test [14] it was 5.14% (active); in test [15], 48.5%; in test [16] it was 44.4%; in test [17], 1.03% (active); in test [18] it was 38.7%.
Regarding `COc1cc(OC)cc(C(=O)Nc2cccc(-c3cn(-c4ccc(S(N)(=O)=O)cc4)nn3)c2)c1`, the growth was 97.2% in test [1]; 79.9% in test [2]; 67.5% in [3]; 57.5% in test [4]; 50.3% in test [5]; 63% in test [6]. The growth in test [7] was 60.3%; in [8], 101%; in [9] it was 91.3%; in test [10], 92.2%; in test [11], 114%; in test [12], 51.7%. The growth is 32.2% in test [14]; 91.4% in [15]; 80.4% in [16]; 69.3% in test [17]; 81.1% in [18].
As to `O=C1Nc2ccc([N+](=O)[O-])cc2C1=Nc1ccccc1`, the growth in test [1] was 114%; in test [2], 100%; in test [3], 95.3%; in [4], 143%; in test [5], 98.9%; in test [6], 90.7%. The growth in test [7] was 91.8%; in test [8], 134%; in test [9], 104%; in test [10], 92.5%; in test [11] it was 122%; in test [12], 101%. Further, the growth was 96.6% in [13]; 106% in test [14]; 94.4% in test [15]; 59.7% in test [16]; 97.2% in [17]; 108% in test [18].
For the compound `CN1CCN(c2ccc3c(c2)nc(NNC(=O)c2cnccn2)c2cccn23)CC1`, the growth in [1] was -9.7% (active); in test [2] it was -24.5% (active); in test [3], -35.1% (active); in test [4], -65.1% (active); in test [5], 10.6%; in test [6], -81.3% (active). Moreover, the growth is -41.3% (active) in [7]; -48.6% (active) in test [8]; -78.1% (active) in [9]; -51% (active) in test [10]; 6.95% (active) in [11]; 28.7% in [12]. For the same compound, the growth in [13] was 20%; in [14], -19.1% (active); in test [15], 11.7%; in [16] it was -17.9% (active); in test [18] it was -15% (active).
`COc1ccc(C(=O)/C=C/c2cccc3ccccc23)cc1S(N)(=O)=O`: the growth in test [1] was 13.2%; in [2] it was 30.1%; in test [3] it was 21.8%; in test [4], -59.4% (active); in [5], 14.4%; in test [6], -61.7% (active). In addition, the growth in [7] is -83.4% (active); in [8] it was -42.6% (active); in test [9] it was -74% (active); in [10], -65.3% (active); in test [11] it was -39.5% (active); in [12], 51.2%. Further, the growth is 10.5% in test [13]; -93.9% (active) in test [14]; 12.8% in [15]; -58% (active) in [16]; -84.2% (active) in test [17]; -50.8% (active) in [18].
`COc1ccc(C(=O)/C=C/c2ccccc2Br)cc1S(N)(=O)=O`: the growth in test [1] was -31.7% (active); in test [2], 62.3%; in test [3], -20.8% (active); in test [4] it was -70% (active); in test [5], 14.2%; in test [6] it was -76.6% (active). Also, the growth was -74.9% (active) in test [7]; 15.5% in test [8]; -11.7% (active) in test [9]; -91.5% (active) in test [10]; -17.2% (active) in test [11]; 34.1% in test [12]. Besides, the growth is 1.44% (active) in test [13]; -95.6% (active) in test [14]; 21% in [15]; 34.4% in test [16]; -89.9% (active) in [17]; -27.7% (active) in [18].
